A short description of the assay: qHTS profiling of the MIPE4 collection as inhibitors of Plasmodium falciparum (HB3) proliferation (AID 743347). Particulars: P. falciparum HB3 in erythrocytes, SYBR Green DNA, 72 h; at 28.5 µM (top of the series). The source says:
Plasmodium falciparum is a virulent malarial parasite that kills 1-2 million people worldwide each year. Transmitted by mosquitoes, the sporozoite form of the parasite enters the blood stream to infect hepatocytes, where they become merozoites that infect red blood cells (erythrocytes). Within erythrocytes, merozoites begin a […] cycle of growth and division, after which the parasite is released to infect new red blood cells. Gametocytes, which form within erythrocytes as well, circulate in the bloodstream and are ingested by the mosquito, thereby completing the life cycle. To profile malarial isolates for differential chemical responses and to identify inhibitors of malarial growth, an assay that measures P. falciparum growth and replication within erythrocytes was employed. This assay uses a DNA binding fluorescent dye (SYBR Green) to detect parasite DNA following cell lysis. Because mature erythrocytes lack DNA, only Plasmodium-derived DNA is detected.
The SYBR Green viability assay was adapted from a method described previously (Plouffe et al., 2008). For screening 3 ul culture medium was dispensed into 1536 well black clear bottom plates (Aurora Biotechnologies) using a Multidrop Combi (Thermo Fisher Scientific Inc.), 23 nL compounds in DMSO were added by a pin tool (Kalypsys), and 5 ul of erythrocytes infected with P. falciparum (0.3% parasitemia, 2.5% hematocrit final concentration) were added. The plates were incubated at 37 C in a humidified incubator in 5% CO2 for 72 h, and 2 ul lysis buffer (20 mM Tris HCl, 10 mM EDTA, 0.16% saponin, 1.6% triton X, 10X SYBR Green I supplied as 10,000X […] by Invitrogen) was added to each well. The plates were mixed for 25 sec with gentle shaking and incubated overnight at room temperature in the dark. The following morning, fluorescence intensity at 485(14) nm excitation and 535(25) nm emission wavelengths was measured on an EnVision (Perkin Elmer) plate reader. Plate reads were normalized relative to the control inhibitor (0.29 uM artemisinin) and vehicle (DMSO) wells present on each plate and then corrected by an algorithm using vehicle-only control plates at the beginning and end of the compound plate stack.
(Quantitative high-throughput screening tests each substance at several concentrations.)
`O=C(NCC1CCOCC1)c1cnc(Nc2ccc(Cl)cc2Cl)nc1C(F)(F)F` registered a growth, % of control of 49.9%.

The molecule `C#C[C@]1(O)C=C[C@@H]2[C@@H]3CCC4=CC(=O)CC[C@@H]4[C@H]3CC[C@@]21CC` gave a growth, % of control of 41.2%.

The molecule `O=c1cccc2n1CC1CNC[C@H]2C1` showed a growth, % of control of 52.1%. The same measure for `COc1ccc(C(=O)c2c(C)n(CCN3CCOCC3)c3cc(I)ccc23)cc1`: 33.7%; for `C[C@@H]1[C@H](O)[C@@H](C)C=CC=CCCC=CC=CC=CC=C[C@H](O[C@H]2O[C@@H](C)[C@H](O)[C@@H](N)[C@@H]2O)CC2O[C@](O)(C[C@@H](O)[C@H](O)CC[C@@H](O)C[C@@H](O)C[C@@H](O)CC(=O)O[C@H]1C)C[C@H](O)[C@H]2C(=O)O`: 83.8%; for `CC[C@H](CO)Nc1nc(NCc2ccccc2)c2ncn(C(C)C)c2n1`: 47.3%. With `CC=C(C)C(=O)N[C@@H](c1ccccc1)[C@@H](O)C(=O)O[C@H]1C[C@@]2(O)[C@@H](OC(=O)c3ccccc3)[C@@H]3[C@]4(OC(C)=O)CO[C@@H]4C[C@H](O)[C@@]3(C)C(=O)[C@H](OC(C)=O)C(=C1C)C2(C)C` the figure was 6.33%; with `CCOP(=O)(OCC)C(C)NC(=O)N(CCCl)N=O` (stereo not given), 116%; with `C#CC1(O)CCC2C3CCC4=CC(=O)CCC4(C)C3CCC21C` (stereo not given), 89%.

Regarding `COC(=O)[C@@H](N)CCCN=C(N)N[N+](=O)[O-]`, the growth, % of control is 92.1%. The same measure for `C[C@]12Cc3cn[nH]c3C[C@@H]1CC[C@@H]1[C@H]2CC[C@@]2(C)[C@H]1CC[C@]2(C)O`: 47.2%; for `C[C@]12COC(=O)C[C@@H]1CC[C@@H]1[C@H]2CC[C@@]2(C)[C@H]1CC[C@]2(C)O`: 93.7%. The same measure for `C[C@]12CC[C@H](O)CC1=CC[C@H]1[C@H]3CCC(=O)[C@@]3(C)CC[C@@H]12`: 98.3%; for `CCOC(=O)Nc1ccc(NCc2ccc(F)cc2)cc1N`: 15.1%. The same measure for `CCCCCC[C@H]1C(=O)O[C@H](C)[C@H](NC(=O)c2cccc(NC=O)c2O)C(=O)O[C@@H](C)[C@@H]1OC(=O)CC(C)C`: 26.2%; for `C=C[C@@H]1CN2CCC1C[C@@H]2[C@@H](O)c1ccnc2ccccc12` (stereo not given in full): 17.3%; for `COC1=C[C@@H]2[C@@H]3Cc4ccc(OC)c(O)c4[C@]2(CCN3C)CC1=O`: 106%. For `Cc1nc(-c2ccc(-c3ccc(C(=O)N4CCc5cc6c(cc54)C4(CCN(C)CC4)CO6)cc3)c(C)c2)no1`, the growth, % of control came to 43.5%. The same measure for `COc1cccc2c1[C@]13CCN(CC4CC4)[C@H](C2)[C@]1(OC)CCC(=O)C3`: 69.1%. Turning to `CCNC(=O)C[C@@H]1N=C(c2ccc(Cl)cc2)c2cc(OC)ccc2-n2c(C)nnc21`, the growth, % of control worked out at 94.6%.

`CC(=O)Nc1ccc(OC[C@](C)(O)C(=O)Nc2ccc([N+](=O)[O-])c(C(F)(F)F)c2)cc1` gave a growth, % of control of 91.2%. `CC(=O)O[C@@]12CO[C@H]1C[C@H](O)[C@@]1(C)C(=O)[C@H](O)C3=C(C)[C@@H](O)C[C@@](O)([C@@H](OC(=O)c4ccccc4)[C@@H]21)C3(C)C` had a growth, % of control of 34.8%.

As for `CC(C)(O)C(=O)Nc1ccc([N+](=O)[O-])c(C(F)(F)F)c1`, the growth, % of control is 79%.

With `CC(N[C@H]1C[C@H]1c1ccccc1)c1ccc2c(c1)OCCO2` (stereo not given in full), the growth, % of control was determined as 60.1%. The same measure for `C1=C2CCCN[C@H]2[C@@H]2C[C@H]1[C@@H]1CCCCN1C2`: 94.5%. `O=c1[nH]c2ccccc2n1C1CCN(Cc2ccc(-c3[nH]c4cc5ncnc5cc4nc3-c3ccccc3)cc2)CC1` returned a growth, % of control of 4.58%.

Regarding `O=S(=O)(F)Cc1ccccc1`, the growth, % of control amounted to 94%. The same measure for `C[C@H]1CCCC=CC2C[C@H](O)C[C@@H]2[C@H](O)C=CC(=O)O1` (stereo not given in full): 2.99%; for `C[C@]12CCC(=O)C(O)=C1CC[C@@H]1[C@H]3CCC(=O)[C@@]3(C)CC[C@@H]12`: 54.8%; for `C[C@@]12OC(=O)[C@]1([C@@H](O)[C@@H]1C=CCCC1)NC(=O)[C@H]2CCCl`: 5.21%.

Molecule `COCC1(CO)C(=O)C2CCN1CC2` (stereo not given) had a growth, % of control of 87.2%.

Regarding `Clc1ccccc1C(c1ccccc1)(c1ccccc1)n1cccn1`, the growth, % of control was 6.73%. With `Cc1[nH]nc2ccc(-c3cncc(OC[C@@H](N)Cc4c[nH]c5ccccc45)c3)cc12` the figure was 8.77%. `CCCC[N+]1(C)[C@H]2CC(OC(=O)[C@H](CO)c3ccccc3)C[C@H]1[C@H]1O[C@H]12` (stereo not given in full): the growth, % of control was determined as 52.3%.

The molecule `COc1ccc2c(c1)[C@]13CCCCC1C(C2)N(C)CC3` (stereo not given in full) displayed a growth, % of control of 323%. With `O=C(N[C@H]1CN2CCC1CC2)c1ccc(Cl)cc1` the figure was 71.8%; with `CC(=O)N(C)c1cccc(-c2ccnc3c(C(=O)c4cccs4)cnn23)c1`, 50.4%. With `O=C(Nc1ccncc1)C(=O)c1cn(Cc2ccc(Cl)cc2)c2ccccc12` the figure was 78.4%. In the case of `NC1CC1c1ccccc1` (stereo not given), the growth, % of control was found to be 109%.

On to `CC1(N2CCC(n3c([C@@H]4CCCNC4)nc4ccccc43)CC2)CCCCCCC1`, for which the growth, % of control came to 6.13%.

(Values after PubChem BioAssay (NCATS).)
